# From the supplement of paper PMC13380429
# Tests used:
# [1] = system: Vero E6 infected with SARS-CoV-2; experiment: morphology score (similarity to uninfected cells); higher = more like uninfected cells; details: 24 h
# [2] = system: Vero E6 infected with SARS-CoV-2; experiment: SARS-CoV-2 infection rate relative to infected DMSO; higher = more infection, active = 60 or less; details: 24 h
# [3] = system: Vero E6 infected with SARS-CoV-2; experiment: inhibition of SARS-CoV-2 cytopathic effect; higher = more antiviral protection, active = above 15; details: 48 h
structure (smiles),measurement,setting,value
C[C@@H](N)c1ccc(C(=O)Nc2ccnc3[nH]ccc23)cc1 (10 µM),morphology score,[1],-0.104
same,SARS-CoV-2 infection rate,[2],112% (inactive)
Cc1ccccc1N(C)C(=O)c1ccc([S+]([O-])c2nccs2)c([N+](=O)[O-])c1 (stereo not given) (0.833333 µM),morphology score,[1],-0.0736
same,SARS-CoV-2 infection rate,[2],81% (inactive)
CCCCNc1ncc2c(-c3ccc(CN4CCN(C)CC4)cc3)cn([C@H]3CC[C@H](O)CC3)c2n1 (10 µM),morphology score,[1],-0.164
same,SARS-CoV-2 infection rate,[2],119% (inactive)
NC1=N[C@@](c2cccc(-c3cncnc3)c2)(c2ccnc(C(F)F)c2)c2cccc(F)c21 (10 µM),morphology score,[1],0.163
same,SARS-CoV-2 infection rate,[2],92.5% (inactive)
CC[N+](CC)(CC(=O)Nc1c(C)cccc1C)Cc1ccccc1 [denatonium-benzoate] (10 µM),morphology score,[1],0.144
same,SARS-CoV-2 infection rate,[2],116% (inactive)
O=C(NC1CCOCC1)c1ccc(-c2cc(-c3c[nH]nc3-c3ccccn3)ccn2)cc1 (10 µM),morphology score,[1],-0.0411
same,SARS-CoV-2 infection rate,[2],114% (inactive)
C[C@@H](c1ccc2nccn2c1)n1nnc2ncc(-c3cnn(C)c3)nc21 [savolitinib] (10 µM),morphology score,[1],-0.18
same,SARS-CoV-2 infection rate,[2],104% (inactive)
COc1cc(Nc2nc3ccccc3nc2NS(=O)(=O)c2ccc(NC(=O)c3ccc(C)c(OC)c3)cc2)cc(OC)c1 (10 µM),morphology score,[1],0.0476
same,SARS-CoV-2 infection rate,[2],119% (inactive)
OCCN(CCO)c1nc(N2CCCCC2)c2nc(N(CCO)CCO)nc(N3CCCCC3)c2n1 [dipyridamole] (10 µM),morphology score,[1],0.26
same,SARS-CoV-2 infection rate,[2],90.5% (inactive)
CNC(=O)ON(C(C)=O)C(=O)NC [caracemide] (10 µM),morphology score,[1],0.0974
same,SARS-CoV-2 infection rate,[2],104% (inactive)
Nc1ccc(C(=O)O)c(O)c1 [aminosalicylate] (10 µM),morphology score,[1],-0.137
same,SARS-CoV-2 infection rate,[2],106% (inactive)
CC(C)(O)CS(=O)(=O)Nc1ccc2c(c1)CCN(C(=O)COc1cccnc1)C2 [Nampt-IN-1] (10 µM),morphology score,[1],-0.0571
same,SARS-CoV-2 infection rate,[2],104% (inactive)
Cc1oc(=O)oc1COC(=O)C1=C([C@H]2CCCO2)S[C@@H]2[C@@H]([C@@H](C)O)C(=O)N12 [faropenem-medoxomil] (10 µM),morphology score,[1],-0.119
same,SARS-CoV-2 infection rate,[2],114% (inactive)
C[C@](N)(Cc1ccc(O)cc1)C(=O)O [metirosine] (10 µM),morphology score,[1],-0.111
same,SARS-CoV-2 infection rate,[2],112% (inactive)
O=C(NO)c1ccc(O)c(O)c1 [didox] (10 µM),morphology score,[1],0.0981
same,SARS-CoV-2 infection rate,[2],96% (inactive)
Cn1c(=O)c2c(ncn2CC(=O)O)n(C)c1=O [acefylline] (10 µM),morphology score,[1],0.124
same,SARS-CoV-2 infection rate,[2],100% (inactive)
C=CCN(C)CCCCCCOc1ccc(C(=O)c2ccc(Br)cc2)c(F)c1 (10 µM),morphology score,[1],0.728
same,SARS-CoV-2 infection rate,[2],33.5% (active)
O=C(O)C[C@H]1CC[C@H](c2ccc(NC(=O)c3nnc(Nc4ccc(F)c(F)c4)o3)cc2)CC1 (10 µM),morphology score,[1],0.115
same,SARS-CoV-2 infection rate,[2],91% (inactive)
Nc1ccncc1N [amifampridine],inhibition of SARS-CoV-2 cytopathic effect,[3]; 1 nM,-1.81% (inactive)
same,inhibition of SARS-CoV-2 cytopathic effect,[3]; 8.33 nM,-1.46% (inactive)
same,inhibition of SARS-CoV-2 cytopathic effect,[3]; 100 nM,-2.67% (inactive)
same,inhibition of SARS-CoV-2 cytopathic effect,[3]; 833.33 nM,-3.34% (inactive)
same,inhibition of SARS-CoV-2 cytopathic effect,[3]; 10000 nM,-5.61% (inactive)
CC(C)C(=O)c1c(C(C)C)nn2ccccc12 [ibudilast],inhibition of SARS-CoV-2 cytopathic effect,[3]; 1 nM,2.15% (inactive)
same,inhibition of SARS-CoV-2 cytopathic effect,[3]; 8.33 nM,6.68% (inactive)
same,inhibition of SARS-CoV-2 cytopathic effect,[3]; 100 nM,5.43% (inactive)
same,inhibition of SARS-CoV-2 cytopathic effect,[3]; 833.33 nM,7.59% (inactive)
same,inhibition of SARS-CoV-2 cytopathic effect,[3]; 10000 nM,2.39% (inactive)
CCCCC(CC)COc1ccc(-c2nc(-c3ccc(OC)cc3)nc(-c3ccc(OCC(CC)CCCC)cc3O)n2)c(O)c1 (stereo not given) [bemotrizinol],inhibition of SARS-CoV-2 cytopathic effect,[3]; 1 nM,1.11% (inactive)
same,inhibition of SARS-CoV-2 cytopathic effect,[3]; 8.33 nM,3.46% (inactive)
same,inhibition of SARS-CoV-2 cytopathic effect,[3]; 100 nM,1.8% (inactive)
C[N+](C)(C)CCCCCC[N+](C)(C)C [hexamethonium],inhibition of SARS-CoV-2 cytopathic effect,[3]; 1 nM,-0.33% (inactive)
same,inhibition of SARS-CoV-2 cytopathic effect,[3]; 8.33 nM,1.65% (inactive)
same,inhibition of SARS-CoV-2 cytopathic effect,[3]; 100 nM,0.44% (inactive)
same,inhibition of SARS-CoV-2 cytopathic effect,[3]; 833.33 nM,-0.93% (inactive)
same,inhibition of SARS-CoV-2 cytopathic effect,[3]; 10000 nM,-1.17% (inactive)
COc1cc(NC(C)CCCN)c2ncccc2c1 (stereo not given) [primaquine] (10 µM),morphology score,[1],0.491
same,SARS-CoV-2 infection rate,[2],76.5% (inactive)
CN(C)C(=S)SSC(=S)N(C)C [thiram],inhibition of SARS-CoV-2 cytopathic effect,[3]; 1 nM,5.06% (inactive)
same,inhibition of SARS-CoV-2 cytopathic effect,[3]; 8.33 nM,3.58% (inactive)
same,inhibition of SARS-CoV-2 cytopathic effect,[3]; 100 nM,-8.77% (inactive)
CC(=O)Nc1c(I)cc(I)c(C(=O)O)c1I [acetriazoic-acid],inhibition of SARS-CoV-2 cytopathic effect,[3]; 1 nM,-0.01% (inactive)
same,inhibition of SARS-CoV-2 cytopathic effect,[3]; 8.33 nM,0.54% (inactive)
same,inhibition of SARS-CoV-2 cytopathic effect,[3]; 100 nM,-0.88% (inactive)
same,inhibition of SARS-CoV-2 cytopathic effect,[3]; 833.33 nM,0.14% (inactive)
same,inhibition of SARS-CoV-2 cytopathic effect,[3]; 10000 nM,-0.46% (inactive)
CS(=O)(=O)c1ccc([C@@H](O)[C@@H](CO)NC(=O)C(Cl)Cl)cc1 [thiamphenicol],inhibition of SARS-CoV-2 cytopathic effect,[3]; 1 nM,-1.6% (inactive)
same,inhibition of SARS-CoV-2 cytopathic effect,[3]; 8.33 nM,-2.5% (inactive)
same,inhibition of SARS-CoV-2 cytopathic effect,[3]; 100 nM,-3.22% (inactive)
same,inhibition of SARS-CoV-2 cytopathic effect,[3]; 833.33 nM,-3.59% (inactive)
same,inhibition of SARS-CoV-2 cytopathic effect,[3]; 10000 nM,-2.23% (inactive)
Cl[C@H]1[C@H](Cl)[C@@H](Cl)[C@@H](Cl)[C@H](Cl)[C@H]1Cl [lindane],inhibition of SARS-CoV-2 cytopathic effect,[3]; 1 nM,-2.48% (inactive)
same,inhibition of SARS-CoV-2 cytopathic effect,[3]; 8.33 nM,-1.41% (inactive)
same,inhibition of SARS-CoV-2 cytopathic effect,[3]; 100 nM,-0.79% (inactive)
O=[N+]([O-])c1ccc([As](=O)(O)O)cc1 [nitarsone],inhibition of SARS-CoV-2 cytopathic effect,[3]; 1 nM,-0.01% (inactive)
same,inhibition of SARS-CoV-2 cytopathic effect,[3]; 8.33 nM,1.59% (inactive)
same,inhibition of SARS-CoV-2 cytopathic effect,[3]; 100 nM,0.4% (inactive)
Cn1c(CNc2ccc(C(=N)N)cc2)nc2cc(C(=O)N(CCC(=O)O)c3ccccn3)ccc21 [dabigatran],inhibition of SARS-CoV-2 cytopathic effect,[3]; 1 nM,-0.46% (inactive)
same,inhibition of SARS-CoV-2 cytopathic effect,[3]; 8.33 nM,1.73% (inactive)
same,inhibition of SARS-CoV-2 cytopathic effect,[3]; 100 nM,-0.12% (inactive)
same,inhibition of SARS-CoV-2 cytopathic effect,[3]; 833.33 nM,0.58% (inactive)
same,inhibition of SARS-CoV-2 cytopathic effect,[3]; 10000 nM,3.34% (inactive)
